# Only some compounds are listed: those with a hit (about 4.1% of all), similar ones and a draw of the others.
# aSyn 5UTR inh – MLPCN primary screen, SNCA 5' untranslated region; AID 1813; 300,000 compounds, 0.82% hits; alpha-synuclein 5'UTR reporter, inhibitor activity; inhibition, % (tested at 7.5 µM); in the data active means inhibition above about 60%;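 further: H4 neuroglioblastoma cells stably carrying SNCA 5'UTR luciferase fusion; 0% = DMSO wells and 100% = positive control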
# KLF5 inh – kruppel-like factor 5 inhibition. DLD-1 KLF5 promoter-luciferase reporter, luminescence. inhibition, % at 5 µM. 290,000 compounds, 0.23% hits. AID 1700;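 active means inhibition above a per-plate limit of that plate's mean compound inhibition plus 3 SD, cut at about 60% in these data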;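 further: 0% = DMSO wells and 100% = LY294002 at 200 µM; higher means less KLF5 promoter-driven luciferase light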
# 697 NFkB inh – inhibitors of the PMA/ionomycin-induced NF-kB reporter in 697 B cells | 697 B-cell NF-kB luciferase reporter, 16 h | inhibition, % at 4 µM | 330,000 compounds, 0.33% hits | AID 435022; in the data active means inhibition above about 35%
# Mdm2 MdmX PPI – human Mdm2/MdmX binding inhibition; 330,000 compounds, 3% hits; O15151+Q00987; inhibition, % at 8 µM; SaOS-2 split-luciferase Mdm2/MdmX complementation, luminescence;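 active means inhibition of at least 50% at 8 µM in the primary screen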
# Target sequence (O15151 whole entry, looked up): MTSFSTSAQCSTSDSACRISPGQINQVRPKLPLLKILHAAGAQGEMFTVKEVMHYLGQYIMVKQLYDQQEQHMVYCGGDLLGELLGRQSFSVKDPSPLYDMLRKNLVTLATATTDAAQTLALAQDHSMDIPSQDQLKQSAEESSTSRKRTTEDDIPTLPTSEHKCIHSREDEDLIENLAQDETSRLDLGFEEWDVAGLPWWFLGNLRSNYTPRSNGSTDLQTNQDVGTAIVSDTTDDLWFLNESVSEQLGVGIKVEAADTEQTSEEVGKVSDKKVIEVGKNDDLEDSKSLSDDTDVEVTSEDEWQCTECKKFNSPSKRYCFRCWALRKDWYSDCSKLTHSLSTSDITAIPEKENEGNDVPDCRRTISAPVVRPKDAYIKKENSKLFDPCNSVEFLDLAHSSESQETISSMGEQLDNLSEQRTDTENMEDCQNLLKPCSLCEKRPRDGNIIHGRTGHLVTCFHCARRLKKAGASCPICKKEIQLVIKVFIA
# Target sequence (Q00987 whole entry, looked up): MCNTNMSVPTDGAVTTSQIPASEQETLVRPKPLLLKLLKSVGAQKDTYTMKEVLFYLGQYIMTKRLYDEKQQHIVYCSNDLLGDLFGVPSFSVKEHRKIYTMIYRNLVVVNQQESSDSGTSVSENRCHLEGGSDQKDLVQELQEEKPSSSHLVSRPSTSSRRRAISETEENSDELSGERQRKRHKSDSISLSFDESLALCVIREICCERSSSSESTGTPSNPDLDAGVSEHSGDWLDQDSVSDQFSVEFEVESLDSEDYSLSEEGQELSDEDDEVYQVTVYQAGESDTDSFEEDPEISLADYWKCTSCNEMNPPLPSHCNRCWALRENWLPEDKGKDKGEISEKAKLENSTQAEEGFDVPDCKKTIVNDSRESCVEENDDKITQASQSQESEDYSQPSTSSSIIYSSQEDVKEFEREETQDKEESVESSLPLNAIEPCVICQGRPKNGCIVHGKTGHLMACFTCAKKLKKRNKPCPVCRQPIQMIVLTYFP
# Jurkat NFkB inh – lowers PMA/ionomycin-induced NF-kB signal in Jurkat cells. inhibition, % at 4 µM. PMA/ionomycin-induced NF-kB luciferase reporter, luminescence. 330,000 compounds, 0.53% hits; in the data active means inhibition above about 50%
# Gli-Sufu block – antagonists of Gli-Sufu signaling | inhibition, % at 5 µM | Sufu-KO-LIGHT fibroblasts, Gli luciferase reporter luminescence | 340,000 compounds, 0.74% hits;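 active means inhibition above about 55%, limit read from the data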;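 further: 0% = DMSO-treated cells and 100% = wells with medium but no cells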
# Mdm2 MdmX conf – human Mdm2/MdmX binding inhibition, confirmed | shares compounds with Mdm2 MdmX PPI | luminescent assay | inhibition, % at 8 µM | 10,000 compounds, 55% hits | AID 489028; in the data active means inhibition above about 40%
# Full FLuc ctr – inhibits full-length luciferase, flagging false Mdm2/MdmX hits. inhibition, % at 8 µM. SaOS-2 full-length luciferase counterscreen, luminescence. 6,200 compounds, 77% hits. shares compounds with Mdm2 MdmX PPI;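 active means mean inhibition at 8 µM reaching about 37%, which flags the compound as non-specific, limit read from the data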;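 further: p53-null SaOS-2 cells with luciferase driven by a doxycycline-inducible promoter; compound on cells about two nights before reading with doxycycline added after day one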
# The depositor's hits bear a star; x = not tested or not shown.
SMILES,aSyn 5UTR inh,KLF5 inh,697 NFkB inh,Mdm2 MdmX PPI,Jurkat NFkB inh,Gli-Sufu block,Mdm2 MdmX conf,others
O=C(Nc1cc(S(=O)(=O)Nc2ccc(Cl)cc2)ccc1N1CCCCC1)c1ccc(F)cc1Cl,24,-10,11,67*,2,5,21,
COc1ccc(-c2nc3ccc(N4CCCC4)cc3c(=O)[nH]2)cc1OC,-50,-13,-21,52*,38,9,57*,Full FLuc ctr=56*
CC(=O)c1ccc(Nc2nc3ccccc3nc2NS(=O)(=O)c2cccs2)cc1,-10,-5,9,60*,-8,10,28,
O=C(Nc1ccc(N2CCOCC2)c(S(=O)(=O)Nc2ccccc2Cl)c1)c1ccccc1,x,x,-8,54*,7,-2,14,
C#CCOCCOCCOCCNc1nc(N2CCN(C(=O)CCCCCCCCCCNC(=O)[C@@H](CCSC)n3cc(CCO)nn3)CC2)nc(N2CCN(C(=O)CCCCCCCCCCNC(=O)[C@H]([C@@H](C)CC)n3cc(CCCCCN)nn3)CC2)n1,x,x,-45,92*,32,20,31,
Cc1ccc(C(=O)Cn2nnc3c(sc4nc5c(c(-c6ccccc6)c43)CCC5)c2=O)cc1,-5,6,-37,-6,-6,3,x,
C=C[C@]1(C)C[C@H]1[C@H](NP(=O)(c1ccccc1)c1ccccc1)c1ccccc1,x,11,-17,11,-17,0,x,
Cc1ccc(NS(=O)(=O)c2ccc(C(=O)NNC(=O)c3ccccc3O)cc2)cc1,14,x,-2,62*,22,3,55*,Full FLuc ctr=52*
N/C(=N\OC(=O)Cc1ccccc1)c1ccccn1,-77,-59,-58,-13,-40,-20,x,
Cc1ccc(CSc2nnc(CNc3ccc(F)cc3)o2)cc1,6,-36,8,16,9,-5,x,
CCc1nnc(NC(=O)c2ccc(S(=O)(=O)N3CCc4ccccc4C3)cc2)s1,6,-22,9,-5,15,0,x,
COc1ccc(CCC(=O)OC(C)C(=O)c2ccc(C)cc2)cc1 (stereo not given),3,-4,-29,67*,-9,0,-3,
COc1ccc(-c2ccc3c(c2)S(=O)(=O)c2cccc(C(=O)NCCOc4ccccc4)c2C3=O)cc1OC,x,x,12,76*,0,19,27,
COc1ccc(-c2cc(C(=O)N(C)Cc3ccccc3F)c3ccccc3n2)cc1OC,12,-5,26,70*,10,11,39,Full FLuc ctr=105*
COc1ccc(-c2ccc3c(c2)S(=O)(=O)c2cccc(C(=O)NC[C@@H]4CCCO4)c2C3=O)cc1OC,x,x,31,35,4,-4,x,
Cc1ccc(C)c(OCC(=O)N/N=C/c2c(C)nn(-c3ccccc3)c2Cl)c1C,9,-18,23,51*,22,3,35,
CCOC(=O)N1CCN(C(=O)c2cc(COc3cccc(C(C)=O)c3)on2)CC1,-30,-27,-29,15,-29,-2,x,
O=C(NCc1ccccn1)Nc1cc(Cl)cc(Cl)c1,9,-28,22,18,-9,10,x,
COc1cccc(C(=O)Oc2cc3c4c(c2)C(C)=CC(C)(C)N4C(=O)C3=O)c1,-6,12,-2,67*,21,-3,50*,Full FLuc ctr=45*
CC(C)Cc1nc2oc3c(Cl)ncnc3c2c2c1CCC2,33,-3,17,100*,7,20,70*,Full FLuc ctr=51*
COc1ccc(OC)c(NC(=O)COC(=O)C2CCCCC2)c1,x,x,7,29,13,0,x,
Cc1ccc(Cn2ccc(NC(=O)c3nn(C)cc3[N+](=O)[O-])n2)cc1,21,-9,-2,59*,16,-21,63*,Full FLuc ctr=68*
CC(C)c1ccc(C(C)NC(=S)NC2CCCCC2)cc1 (stereo not given),21,-20,2,8,22,17,x,
CCN(CC)S(=O)(=O)c1ccc(C(=O)Nc2nnc(CSC)o2)cc1,4,-8,-4,25,3,-3,x,
CCCN(CCC)CCNC(=O)C1CCN(Cc2nc(-c3ccc(Cl)cc3)oc2C)CC1,-30,3,19,88*,6,15,79*,Full FLuc ctr=30
